Screening results: PubChem, National Center for Advancing Translational Sciences (NCATS)
A selection: hits, their analogues and other compounds. The true share with any hit is near 3.2%.
RE007 growth inh – less growth of the S. pombe RE007 Vpr strain. S. pombe RE007 Vpr strain, BacTiter-Glo ATP luminescence, 24 h. Potency, µM (highest dose often 92.2 µM), inactives show top-dose activity change, negative = less growth, usual class: inhibitors. actives 0.21% (n = 360,000). AID 651644; active = well fitted falling curve with a large enough effect; inconclusive = small, poorly fitted or top-dose-only effect; inactive = no such curve, though single readings can be large or run the other way; note: nearly all actives have a fitted effect of over 50% in size
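Fission yeast RE007 carrying one integrated HIV-1 vpr copy, seeded at OD 0.01 in PMG+AL medium with 23 nL pinned compound. Grown 24 h at 30 degrees; viability read by BacTiter-Glo luminescence after 5 min.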
Tb PYK inh – inhibitors of Trypanosoma brucei pyruvate kinase | Q57TT1 | Potency, µM (highest dose often 76.8 µM), inactives show at the top dose activity, negative = inhibition, usual class: inhibitors | TbPYK enzyme, Kinase-Glo Plus ATP luminescence, 45 min | actives 0.12% (n = 410,000); note: nearly all actives have a fitted effect of over 50% in size
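Activity of T. brucei pyruvate kinase was followed by Kinase-Glo Plus luminescence after the enzyme reacted 45 min at room temperature with 130 uM ADP (final) and substrate. Test compounds were added before ADP at multiple concentrations.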
AMA1 RON2 block – AMA1-RON2 (P. falciparum) interaction inhibition | actives 0.2% (n = 360,000) | AlphaScreen AMA1-biotinylated RON2 peptide binding | Potency, µM (top dose mostly 58.2 µM), for inactives: at the highest dose activity change, negative = inhibition, most hits filed as inhibitors;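 note: 0% = vehicle wells and -100% = peptide control; nearly all actives have a fitted effect of over 45% in size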
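AMA1 (3D7) with his tag at 25 nM final met compounds first, then biotinylated RON2 peptide at 25 nM; detection used donor plus acceptor beads, 10 µg/mL apiece, read by AlphaScreen after 30 min at room temperature.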
LmPK inh – LmPK (Leishmania mexicana) enzyme inhibition; Q27686; purified LmPK, Kinase-Glo ATP luminescence, 1 h; Potency, µM (titrated, usually from 57.5 µM), inactives show at the highest dose activity change, negative = inhibition, usual class: inhibitors; actives 0.37% (n = 290,000)
Target sequence (Q27686 whole entry, looked up): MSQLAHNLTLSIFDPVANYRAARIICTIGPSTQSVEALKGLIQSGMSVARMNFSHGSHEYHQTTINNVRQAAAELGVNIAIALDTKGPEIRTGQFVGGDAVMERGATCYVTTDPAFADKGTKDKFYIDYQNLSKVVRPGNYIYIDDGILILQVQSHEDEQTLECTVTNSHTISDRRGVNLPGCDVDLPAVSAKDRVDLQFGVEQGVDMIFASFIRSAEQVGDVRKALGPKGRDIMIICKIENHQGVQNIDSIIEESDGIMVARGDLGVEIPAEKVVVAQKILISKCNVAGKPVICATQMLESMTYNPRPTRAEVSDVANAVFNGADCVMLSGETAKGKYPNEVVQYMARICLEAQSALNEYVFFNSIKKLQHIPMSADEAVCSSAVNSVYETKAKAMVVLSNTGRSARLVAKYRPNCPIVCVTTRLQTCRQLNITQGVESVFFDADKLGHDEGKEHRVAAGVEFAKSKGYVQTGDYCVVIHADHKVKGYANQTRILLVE
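Pyruvate kinase activity monitored as ATP production (luciferase luminescence). Conditions: 0.1 nM enzyme, 0.5 mM PEP, 0.1 mM ADP, 1 h, RT; normalized against uninhibited and no-enzyme wells.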
Sm TGR inh – inhibitors of Schistosoma mansoni thioredoxin glutathione reductase; purified TGR, DTNB reduction, TNB absorbance 405 nm; actives 3% (n = 360,000); Potency, µM (top dose mostly 114 µM), inactives show top-dose activity change, negative = inhibition, most hits filed as inhibitors; AID 485364; Q962Y6; note: nearly all actives have a fitted effect of over 60% in size
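TGR 20 nM + NADPH 100 uM (dispensed conc.), cpd preinc 15 min RT; start with NADPH (500 uM addition) then DTNB (15 mM addition). Kinetic TNB absorbance, 405 nm filter. Four-parameter Hill fit across titration.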
* hit, by the source's call; ! = not confirmed by another sample; [ ] = remark or other dose. Unless noted, calls come from the whole dose curve; as a rule, active = well fitted curve in the direction sought with a large enough effect; inconclusive = small, poorly fitted or top-dose-only effect, or another doubt; inactive = no such curve, though single readings can be large; an effect the other way counts as inactive or inconclusive. Unless noted, % is set by controls: 0 for no effect and ±100 for the full control effect; potency is the fitted concentration of half-maximal effect.

Screening COCCCNC(=O)CS(=O)(=O)Cc1nc(-c2ccccc2C)oc1C returned RE007 growth inh 11%, Tb PYK inh -1%, AMA1 RON2 block -1%, LmPK inh 2% and Sm TGR inh 50µM*.
`NC(=O)Cn1c(=O)n(Cc2ccco2)c(=O)c2c3c(sc21)CCCCC3` gave RE007 growth inh 5%, Tb PYK inh inconclusive, AMA1 RON2 block -29%, LmPK inh -2% and Sm TGR inh 7.1µM*.
Screening Cc1cccc(N2CCN(C(=O)Cn3nc(Cc4cccnc4)c4ccccc4c3=O)CC2)c1C returned Tb PYK inh 5% and Sm TGR inh 3%.
For CO/N=C(\C(=O)N[C@@H]1C(=O)N2C(C(=O)[O-])=C(C[n+]3cccc4c3CCCC4)CS[C@H]12)c1csc(N)n1 the results were Tb PYK inh -14%.
Screening CCc1ccccc1NC(=O)CN1CCCN(Cc2cc(C)ccc2C)S1(=O)=O returned Tb PYK inh -4%[15.4 µM] and Sm TGR inh 0%.
CCOc1ccccc1NC(=O)Nc1cc(C(=O)NCc2ccc(C)cc2)ccc1N1CCCC1 was read as Tb PYK inh 2% and Sm TGR inh 4%.
`COC(=O)c1ccc(C(=O)N(Cc2ccccc2)c2ccccc2)cc1` gave RE007 growth inh 1%, Tb PYK inh 3%, AMA1 RON2 block 14%, LmPK inh -7% and Sm TGR inh -7%.
Screening O=C(Nc1nccs1)c1ccc(Br)o1 returned RE007 growth inh 8%, Tb PYK inh -3%, AMA1 RON2 block 17%, LmPK inh -12% and Sm TGR inh -3%.
C=CCSC1=NN2CCS(=O)(=O)N=C2S1 was read as RE007 growth inh 6%, Tb PYK inh 0%, AMA1 RON2 block 4%, LmPK inh -1% and Sm TGR inh 7%.
`O=C1NN(c2cccc(Br)c2)C(=O)/C1=C\c1ccccc1` gave RE007 growth inh 25%, Tb PYK inh inconclusive, AMA1 RON2 block -3%, LmPK inh 4% and Sm TGR inh 50µM*.
Screening CN(C)S(=O)(=O)c1cc(NC(=O)CN2CCN(c3ccccc3)CC2)ccc1Cl returned RE007 growth inh -7%, Tb PYK inh -14%, AMA1 RON2 block 4%[2.32 µM], LmPK inh 1% and Sm TGR inh 3%.
For CC/C=C(/C(=O)N[C@@H]1C(=O)N2C(C(=O)OCOC(=O)C(C)(C)C)=C(COC(N)=O)CS[C@H]12)c1csc(N)n1 the results were Tb PYK inh -6%.
CCN1C(=O)/C(=C/c2ccc(C)o2)N(C)C1=S was read as RE007 growth inh inconclusive, Tb PYK inh inconclusive, AMA1 RON2 block inconclusive, LmPK inh -8% and Sm TGR inh 28µM*.
O=C(CCl)Nc1ccc(N=Nc2ccccc2)cc1 was read as RE007 growth inh inconclusive, Tb PYK inh 0%, AMA1 RON2 block -14%, LmPK inh 2% and Sm TGR inh 40µM*.
`CCN(CC)c1ccc(NC(=S)NC(=O)c2cccs2)cc1` gave RE007 growth inh inconclusive, Tb PYK inh 0%, AMA1 RON2 block inconclusive, LmPK inh 8% and Sm TGR inh 8.9µM*.
`CCN(CC)c1ccc(/C=C2/SC(=O)N(C(C)C)C2=O)o1` gave RE007 growth inh inconclusive, Tb PYK inh inconclusive, AMA1 RON2 block -2%, LmPK inh -6% and Sm TGR inh 11µM*.
O=C(N/N=C/c1ccccc1)c1[nH]ncc1Br was read as RE007 growth inh -13%, Tb PYK inh inconclusive, AMA1 RON2 block 49%, LmPK inh 13µM* and Sm TGR inh -4%.
CN1C(=O)c2cccc(N(C)C)c2C1=O was read as RE007 growth inh -29%, Tb PYK inh 2%, AMA1 RON2 block inconclusive, LmPK inh 0% and Sm TGR inh 1%.
CC(C)(C)c1ccc(OCCn2cc(C(=O)c3ccco3)c3ccccc32)cc1 was read as Tb PYK inh 2% and Sm TGR inh 16%.
CCc1cc2c(=O)n(Cc3ccccc3)c(SC3CCOC3=O)nc2s1 (centres undefined) was read as RE007 growth inh 3%, Tb PYK inh 2%, AMA1 RON2 block -3%, LmPK inh 8% and Sm TGR inh -6%.
Screening O=C(/N=C1\NC(=O)C(F)(C(F)(F)F)S1)NC1CCCCC1 (centres undefined) returned RE007 growth inh -6%, Tb PYK inh inconclusive, AMA1 RON2 block -5%, LmPK inh -1% and Sm TGR inh 13µM*.
COc1ccc(N=C2NC(=O)/C(=C\C=C\c3ccco3)S2)cc1 was read as RE007 growth inh -19%, Tb PYK inh -3%, AMA1 RON2 block 0% and LmPK inh 4%.
For Cc1ccc2c(C(=O)CN3CC(C)CC(C)C3)c(C)[nH]c2c1 (centres undefined) the results were LmPK inh -5% and Sm TGR inh 14µM*.
`COc1ccccc1Nc1nnc(SCC2CCCCO2)s1` (centres undefined) gave RE007 growth inh -21%, Tb PYK inh -15%, AMA1 RON2 block -8%, LmPK inh 14µM* and Sm TGR inh 8%.
For CN1/C(=C/C2CC(=O)N(c3cccc4ccccc34)C2=O)C(C)(C)c2ccccc21 (centres undefined) the results were RE007 growth inh 22%, Tb PYK inh 1%, AMA1 RON2 block 8%, LmPK inh 5% and Sm TGR inh inconclusive.
Screening O=C(N=c1nc2ccccn2s1)c1ccccc1 returned RE007 growth inh -25%, Tb PYK inh inconclusive, AMA1 RON2 block 0%, LmPK inh 3.5µM* and Sm TGR inh -9%.
For CCOCC(=O)Nc1nc2ccccc2s1 the results were RE007 growth inh inconclusive, Tb PYK inh -7%, AMA1 RON2 block -1%, LmPK inh 10% and Sm TGR inh 35µM*.
Clc1cccc(Cc2c(-c3ccco3)nc3ccc(Cl)cn23)c1 was read as RE007 growth inh inconclusive, Tb PYK inh 20µM* and AMA1 RON2 block -21%.
For Cc1coc2c(C)c3oc(=O)c(CCC(=O)N4CCCCC4)c(C)c3cc12 the results were Tb PYK inh 2% and Sm TGR inh 1%.
